Bioassay records: PubChem BioAssay, National Center for Advancing Translational Sciences (NCATS)
Rows were chosen to be rich in hits. Some 3.6% of all compounds tested hit in one or more screens of this group.
KAT2A inh: inhibitors of human GCN5L2 histone acetyltransferase | AID 504327 | Potency, µM (highest dose often 58.9 µM), without a hit: at the top dose activity change, negative = inhibition, most hits filed as inhibitors | Q92830 | actives 0.21% (n = 390,000) | GCN5L2 HAT assay, ThioGlo1 CoA-SH fluorescence; note: % is set by controls: 0 for no effect and ±100 for the full control effect
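GCN5L2 (20 nM) in 50mM HEPES pH 7.5, 0.1mM EDTA, 0.01% Tween-20 preincubated 15 min with compounds at room temperature. Reaction started with H3(1-25) 75uM, acetyl-CoA 70uM, ThioGlo1 50uM; CoA-thiol fluorescence (Ex340/Em540) read at 0 and 20 min.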
Sfp PPTase inh: blocks B. subtilis Sfp PPTase activity; Biochemical Sfp PPTase activity, qHTS; Potency, µM, inactives show largest response in the series, negative = inhibition, hits mostly inhibitors; actives 3.5% (n = 310,000); AID 1490;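 note: the enzyme is Sfp with the accession as filed and its product quenches rhodamine fluorescence; 0% = enzyme reaction without inhibitor and -100% = no enzyme wells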
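Buffer: 50 mM Hepes-Na pH 7.6, 10 mM MgCl2, 0.01% Nonidet P-40, 0.01% BSA. Enzyme 15 nM, pre-exposed to compound 15 min; substrates then added and fluorescence change tracked over 30 min.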
Epigenetic derep: regulators of epigenetic silencing causing reporter derepression in mouse cells; murine LDR cells, GFP reporter derepression, 30 h; Potency, µM (top dose mostly 53.9 µM), without a hit: at the highest dose GFP activation, most hits filed as activators; actives 0.2% (n = 280,000); note: % of control where 0% means no effect; nearly all actives have a fitted effect of over 60% in size
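Readout is the number of GFP-expressing murine LDR cells, counted by cytometry following washing. Cells were treated with compound for 30 h at 37 C; the stably integrated CMV-GFP locus is normally silent.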
IMPase Li cell: IMPase inhibition in cells with lithium potentiation; CHO-M1 cells, IP1 TR-FRET (IP-One), carbachol + lithium; Potency, µM (top dose mostly 59.4 µM), without a hit: top-dose activity, negative = IMPase inhibition, actives largely listed as inhibitors; actives 0.35% (n = 210,000); AID 1457;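 note: IP1 builds up when IMPase is blocked and the TR-FRET signal falls; plate controls were basal vehicle for no effect and high inhibitor control for full effect; nearly all actives have a fitted effect of over 50% in size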
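CHO-M1, 2000 cells/well, 16–30 h culture; cpd + low Li+, 30 min 37C; lysis with d2-IP1/Eu-anti-IP1 Ab, 10 min RT; TR-FRET 665/620 ratio and 620 channel; AC50 via Hill.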
JMJD2E inh: inhibitors of human JMJD2E histone demethylase; B2RXH2; JMJD2E catalytic domain, FDH-coupled NADH fluorescence (FDH is formaldehyde dehydrogenase); Potency, µM (top dose mostly 57.1 µM), for inactives: at the highest dose activity change, negative = inhibition, actives largely listed as inhibitors; actives 1.6% (n = 230,000); AID 2147; active = well fitted inhibition curve with a large enough effect, not every such curve was filed as active; inconclusive = small, poorly fitted or top-dose-only effect, or another doubt; inactive = no such curve, though single readings can be large or run the other way;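 note: 0% = wells with enzyme and -100% = buffer wells without enzyme; nearly all actives have a fitted effect of over 50% in size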
Target sequence (B2RXH2 1-337 limits assumed): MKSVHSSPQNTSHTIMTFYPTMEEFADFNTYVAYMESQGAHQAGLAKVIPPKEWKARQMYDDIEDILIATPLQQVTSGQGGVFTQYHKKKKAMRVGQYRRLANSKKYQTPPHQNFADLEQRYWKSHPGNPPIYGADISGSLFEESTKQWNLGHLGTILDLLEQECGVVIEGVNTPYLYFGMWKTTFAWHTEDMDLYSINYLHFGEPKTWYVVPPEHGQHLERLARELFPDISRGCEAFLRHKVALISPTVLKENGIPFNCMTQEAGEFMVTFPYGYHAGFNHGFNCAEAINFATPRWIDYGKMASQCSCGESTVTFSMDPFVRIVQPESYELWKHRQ
NPSR antagonist: neuropeptide S receptor (human) antagonism, cAMP; Q6W5P4; actives 1% (n = 220,000); Potency, µM (highest dose often 38.3 µM), inactives show top-dose activity change, negative = inhibition, most hits filed as inhibitors; CHO-NPSR cells, cAMP TR-FRET, antagonist mode; AID 1461; note: % is set by controls: 0 for no effect and ±100 for the full control effect; nearly all actives have a fitted effect of over 50% in size
* marks the source's active call; other numbers are inactive results; ! = a repeat was not active; [ ] = another dose, or the depositor's remark. Unless noted, calls come from the whole dose curve; as a rule, active = well fitted curve in the direction sought with a large enough effect; inconclusive = small, poorly fitted or top-dose-only effect, or another doubt; inactive = no such curve, though single readings can be large; an effect the other way counts as inactive or inconclusive. Potency is the fitted concentration of half-maximal effect.

How did NC(N)=N/N=C/c1cc([N+](=O)[O-])ccc1O do in these assays?
KAT2A inh: 0%; Sfp PPTase inh: 6%; Epigenetic derep: -2%; IMPase Li cell: 9%; JMJD2E inh: 3%; NPSR antagonist: -20%

Results for CC[C@@H]1/C=C(\C)C[C@H](C)C[C@H](OC)[C@H]2O[C@@](O)(C(=O)C(=O)N3CCCC[C@H]3C(=O)O[C@H](/C(C)=C/[C@@H]3CC[C@H](Cl)[C@H](OC)C3)[C@H](C)[C@@H](O)CC1=O)[C@H](C)C[C@@H]2OC ?
KAT2A inh: -5%; Sfp PPTase inh: 12%

What do the screens show for `O=[N+]([O-])c1cccc(C2Nc3cccc4cccc(c34)N2)c1`?
KAT2A inh: 38%; Sfp PPTase inh: 45µM*; Epigenetic derep: -1%; IMPase Li cell: 4%; JMJD2E inh: inconclusive; NPSR antagonist: -11%

Results for COC(=O)CCC(=O)OC1(C)C(=O)C=C2C=C(C3CC3)N(C(CO)CO)C=C2C1=O (stereo unspecified) ?
KAT2A inh: 3%; Sfp PPTase inh: 17%; Epigenetic derep: 1%; IMPase Li cell: 3%; JMJD2E inh: inconclusive; NPSR antagonist: 23%

How did O=C(Nc1ccc(S(=O)(=O)N2CCOCC2)cc1)c1ccc2c(c1)S(=O)(=O)c1ccccc1C2=O do in these assays?
KAT2A inh: -19%; Sfp PPTase inh: 21%; Epigenetic derep: 1%; IMPase Li cell: -4%; JMJD2E inh: 10%; NPSR antagonist: -2%

Results for O=C(/C=C\c1ccc(O)c(O)c1)O[C@@H](Cc1ccc(O)c(O)c1)C(=O)O ?
KAT2A inh: -15%; Sfp PPTase inh: 50µM*; Epigenetic derep: 0%; IMPase Li cell: 20%; JMJD2E inh: 4.5µM*

How did O=C(NNC(=O)c1cccnc1SCc1cccc([N+](=O)[O-])c1)c1ccccn1 do in these assays?
KAT2A inh: 3%; Sfp PPTase inh: 2%; Epigenetic derep: 0%; IMPase Li cell: 11%; JMJD2E inh: 10µM*; NPSR antagonist: 21%

Results for NC(N)=NC(N)=Nc1ccccc1 (tested in a mixture with another compound) ?
IMPase Li cell: 0%

Results for COc1ccc(C2=Nn3c(nnc3-c3cccc(OC)c3OC)SC2)cc1OC ?
Sfp PPTase inh: 12%

Results for Cc1cc2c(c(=O)o1)[C@H](O)[C@H]1O[C@@H]1C2=O ?
Sfp PPTase inh: -13%; Epigenetic derep: inconclusive

What do the screens show for `O=C1CC(=O)N(Cc2ccco2)C(=O)N1`?
KAT2A inh: -17%; Sfp PPTase inh: 50µM*; Epigenetic derep: -1%; IMPase Li cell: -3%; JMJD2E inh: -29%; NPSR antagonist: 2%[46.1 µM]

What do the screens show for `O=C(NN1C(=O)/C(=C/c2cccs2)SC1=S)c1ccncc1`?
KAT2A inh: 0%; Sfp PPTase inh: 79µM*; Epigenetic derep: -2%; JMJD2E inh: -5%; NPSR antagonist: inconclusive

What do the screens show for `O=C(CN(Cc1ccccc1)S(=O)(=O)c1ccc(F)cc1)NCCC1=CCCCC1`?
KAT2A inh: 0.79µM*; Sfp PPTase inh: 20%; Epigenetic derep: -1%; IMPase Li cell: 16%[38.3 µM]; JMJD2E inh: 8%; NPSR antagonist: inconclusive

How did O=C1CC(=O)N(Cc2cccs2)C(=O)N1 do in these assays?
KAT2A inh: 4%; Sfp PPTase inh: -22%; Epigenetic derep: 4%; IMPase Li cell: 21%[38.3 µM]; JMJD2E inh: -11%; NPSR antagonist: -7%[46.1 µM]

What do the screens show for `Cc1cc(NC(=S)NC(=O)c2ccco2)c2ccccc2n1`?
KAT2A inh: -3%; Sfp PPTase inh: 28µM*; Epigenetic derep: 0%; IMPase Li cell: 5%; JMJD2E inh: -2%; NPSR antagonist: -10%

Results for O=C1CC2(CCCC2)CC(=O)N1CCCCNCC1COc2ccccc2O1 (stereo unspecified) ?
KAT2A inh: 2%; Sfp PPTase inh: inconclusive; Epigenetic derep: 1%; IMPase Li cell: -5%

How did FC(F)OC(Cl)C(F)(F)F (stereo unspecified) do in these assays?
KAT2A inh: -11%; Sfp PPTase inh: 34%

Results for CC(C)=C1C(=O)C(c2ccccc2)=C2CN3C(=O)N(CCc4ccccc4)C(=O)[C@]3(C)[C@H]21 ?
Sfp PPTase inh: -2%; Epigenetic derep: 0%; IMPase Li cell: 6%; JMJD2E inh: -11%

Results for O=C(O)c1ccc(/C=C/c2ccc3cccc(O)c3n2)cc1 ?
KAT2A inh: -7%; Sfp PPTase inh: 40µM*; Epigenetic derep: 0%; IMPase Li cell: -4%; JMJD2E inh: 8.9µM*; NPSR antagonist: -51%

What do the screens show for `C[n+]1cc2c3c(ccc2c2ccc4cc5c(cc4c21)OCO5)OCO3`?
KAT2A inh: 16µM*!; Sfp PPTase inh: 8.9µM*!; Epigenetic derep: inconclusive; IMPase Li cell: 50%; JMJD2E inh: inconclusive; NPSR antagonist: inconclusive

How did COc1ccc(C(=O)CSc2ccc(-c3ccccc3)nn2)cc1 do in these assays?
KAT2A inh: -4%; Sfp PPTase inh: -1%; Epigenetic derep: -1%; IMPase Li cell: 23%; JMJD2E inh: -6%; NPSR antagonist: -7%

How did Cc1onc(-c2c(Cl)cccc2Cl)c1C(=O)NN1CCCCCC1 do in these assays?
KAT2A inh: -5%; Sfp PPTase inh: 16%; Epigenetic derep: 0%; JMJD2E inh: 0%; NPSR antagonist: -6%

How did C(C#CCCCCCCCCC[n+]1ccccc1)#CCCCCCCCCC[n+]1ccccc1 do in these assays?
KAT2A inh: -1%; Sfp PPTase inh: 50µM*

What do the screens show for `N[C@H](CS)C(=O)O`?
KAT2A inh: -10%; Sfp PPTase inh: 32µM*; Epigenetic derep: 2%; IMPase Li cell: -5%
